Bioassay records deposited in PubChem by National Center for Advancing Translational Sciences (NCATS).
Cruzain inh noDet: blocks cruzain activity in detergent-free assay; purified cruzain, Z-FR-AMC fluorescence, no detergent; AID 1476; hit rate 2.3% among 200,000; Potency, µM, without a hit: max response, negative = inhibition, most hits filed as inhibitors; P25779;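 further: plate controls were enzyme without inhibitor for no effect and buffer without enzyme for full effect; nearly all actives have a fitted effect of over 40% in size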
Target sequence (P25779 123-467 limits assumed): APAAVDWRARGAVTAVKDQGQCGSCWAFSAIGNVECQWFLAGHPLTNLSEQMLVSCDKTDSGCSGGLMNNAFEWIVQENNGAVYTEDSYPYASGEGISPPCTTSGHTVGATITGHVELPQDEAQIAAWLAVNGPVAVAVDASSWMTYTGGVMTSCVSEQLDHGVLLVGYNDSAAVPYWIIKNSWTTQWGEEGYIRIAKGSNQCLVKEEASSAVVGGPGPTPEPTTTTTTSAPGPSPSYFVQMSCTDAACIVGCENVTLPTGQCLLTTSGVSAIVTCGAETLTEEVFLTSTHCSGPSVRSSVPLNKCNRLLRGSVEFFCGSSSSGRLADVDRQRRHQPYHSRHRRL
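Detergent-free condition (0.00005% Triton X-100) in acetate buffer pH 5.5 with DTT. 1.5 nM enzyme and compound were pre-mixed 15 min, then 2 uM Z-FR-AMC substrate added; reaction progress from fluorescence change between first and third reads (60 s).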
Cruzain Triton: blocks cruzain activity in presence of Triton detergent; P25779; purified cruzain, Z-FR-AMC fluorescence, 0.01% Triton; Potency, µM, for the others: max response, negative = inhibition, actives largely listed as inhibitors; hit rate 0.43% among 200,000;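 further: plate controls were neutral wells for no effect and buffer without enzyme for full effect; nearly all actives have a fitted effect of over 40% in size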
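15 min RT preincubation of 1.5 nM cruzain with compound, then 2 uM Z-FR-AMC added; kinetic AMC fluorescence, 60 s delta. Triton X-100 0.01%, pH 5.5.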
An asterisk follows results filed as active; ? = inconclusive; ! = repeats disagree. Hits are enriched below; roughly 2.6% of the tested compounds scored in any of these assays. The call rests on the fitted dose curve; in most records, active means well fitted curve in the direction sought with a large enough effect; inconclusive means small, poorly fitted or top-dose-only effect, or another doubt; inactive means no such curve, though single readings can be large; an effect the other way counts as inactive or inconclusive. Potency means the concentration at half of the fitted maximal effect.

SMILES	Cruzain inh noDet	Cruzain Triton
Cc1ccc(-c2nnn(CC(=O)N(CC(=O)NCC3CCCO3)c3ccccc3)n2)o1 (stereo not given)	8%	2%
Cc1nn(-c2ccccc2)c(Cl)c1C1C(C#N)=C(N)Oc2c1c(=O)oc1ccccc21 (stereo not given)	16µM*	-1%
CS(=O)(=O)N1CCc2cc(-c3csc(NC(=O)Cc4ccccc4)n3)ccc21	?	-1%
CC1CCCCC12NC(=O)N(CC(=O)NCCc1ccccn1)C2=O (stereo not given)	-7%	1%
CCCC(=O)NCc1ccc2c(c1)cc(C)n2C	4%	7%
CCc1ccc(N2CSC3=C(C#N)C(c4cccs4)CC(=O)N3C2)cc1 (stereo not given)	?	-8%
CCOc1ccc(C2C(C#N)=C(N)SC(N)=C2C#N)c(OCC)c1	-1%	-11%
Cc1cc(-c2nnc(SCC(=O)c3ccc(Cl)cc3)o2)no1	25µM*	-4%
N#Cc1ccc(NC(=O)Nc2ccc(Cl)cc2)cc1	10µM*	-1%
CC(C)(C)C(=O)[C@@H]1[C@@H]2C(=O)N(C3CCCCC3)C(=O)[C@@H]2[C@H]2c3ccccc3C=CN12	?	2%
COc1ccc(NC(=O)c2cc3c([nH]c4ccccc43)c(C)n2)cc1	?	-7%
CSc1cc(-c2ccccc2)n(Cc2c(Cl)cccc2Cl)c(=O)c1C#N	10µM*	0%
COc1ccc(NC(=O)COC(=O)/C=C/C(=O)OCC(=O)Nc2ccc(OC)c(Cl)c2)cc1Cl	25µM*	-20%
Cc1csc(NC(=O)CSc2nnc(C)n2Cc2ccco2)n1	0%	1%
Cc1nc(NC(=O)c2ccccc2)sc1-c1csc(N)n1	-14%	-9%
N#Cc1c(NC(=O)CN2CCOCC2)oc(-c2ccccc2)c1-c1ccccc1	?	-7%
COc1ccc(NC(=O)COC(=O)C(CC(C)C)N2C(=O)C3CC=CCC3C2=O)cc1Cl (stereo not given)	10µM*	7.1µM*
O=C(Cn1c(=O)ccc2cc(S(=O)(=O)N3CCCC3)ccc21)NCc1ccc(F)cc1	-4%	-2%
CCOC(=O)c1c(C)[nH]c(C)c1S(=O)(=O)NCC(=O)Nc1ccc(CC)cc1	3%	0%
CC(C)(C)C(=O)Cn1c(=O)n(CCCCCC(=O)NCc2ccccc2Cl)c(=O)c2sccc21	10%	-11%
c1ccc(Nc2ccc(Nc3ccccc3)cc2)cc1	2%	-7%
COc1cccc(CSc2nc3sc(C)c(C)c3c(=O)n2Cc2ccco2)c1	25µM*	-3%
CCc1cccc(-n2c(=O)c3cccnc3n2CC(=O)Nc2ccc(OC)c(Cl)c2)c1	25µM*	-1%
Cc1cccc(CN(C)C)c1OC(=O)N(C)C	-5%	-1%
Cc1cc(NC(=O)/C=C/c2cccc(Cl)c2)n(-c2nc3ccccc3[nH]2)n1	-27%	-2%
SMILES	Cruzain inh noDet	Cruzain Triton
COc1ccc([N+](=O)[O-])cc1NC(=O)CSc1ccccc1	7%	-9%
FC(F)(F)c1ccccc1-c1ccc2ncnc(NCCN3CCOCC3)c2c1	15%	3%
CCOC(=O)C(NCCCCl)c1ccccc1 (stereo not given)	0%	5%
CCOC(=O)c1c(C)[nH]c(C(=O)COC(=O)CNC(=O)C2CCCCC2)c1C	7.9µM*	?
Cc1ccc2nc(SCC(=O)c3ccc4c(c3)OCO4)[nH]c2c1	?	-3%
O=C(NC1CCS(=O)(=O)C1)c1c(NC(=O)C2COc3ccccc3O2)sc2c1CCCC2 (stereo not given)	-8%	-4%
CC(C)(C)C(=O)Cn1c(=O)n(-c2ccc(Cl)c(Cl)c2)c(=O)c2c3c(sc21)CCCC3	-1%	-3%
Cc1c(Cl)cccc1NC(=O)CNc1cccc(C(F)(F)F)c1	-14%	-25%
CCOC(=O)C(C)Sc1nc2c(c(=O)[nH]c(=O)n2C)n1Cc1ccc(Cl)cc1 (stereo not given)	4%	5%
COc1ccc2c(c1)-c1nc(NC(=O)c3ccc(OC)c(Br)c3)sc1CC2	10µM*	-8%
COc1ccc2c(c1)Cc1sc(NC(=O)c3ccc(Cl)cc3)nc1-2	3.2µM*	-7%
COc1ccccc1N1CCN(C/C(C)=C/c2ccccc2)CC1	-6%	-1%
CCOc1ccccc1Nc1nc(-c2sc(NC(=O)c3ccccc3)nc2C)cs1	13µM*	-4%
Cc1cc(C)n(C(=O)c2ccc(Cn3nc(C)c(Br)c3C)o2)n1	?	-2%
CCC(CCC(=O)Nc1cccc(C(=O)O)c1)C(=O)O (stereo not given)	4%	3%
COc1ccc(NC(=O)c2ccccc2NC(=O)CSc2ccc(Cl)cc2)cc1	13µM*	9%
C=CCn1c(Cc2c(C)[nH]c3ccccc23)nnc1SCC(=O)NCc1ccc(F)cc1	?	-5%
O=C(NC(Cc1ccccc1)C(=O)NCc1ccccn1)c1ccco1 (stereo not given)	-2%	2%
CCCCCCn1cnc2c(c1=O)c1nc3ccccc3nc1n2Cc1cccs1	3%	-2%
COc1cc(OC)cc(C(=O)N/N=C/c2ccc(OC)c(COc3ccc(F)cc3)c2)c1	-23%	-6%
COc1ccc2[nH]c3c(NCc4ccco4)ncnc3c2c1	?	18µM*
Cc1ccc(N(CC(=O)N2CCN(c3cc(Cl)ccc3C)CC2)S(=O)(=O)c2c(C)noc2C)cc1	-27%	-5%
Cc1cc([P+](=O)O)c(C)n1-c1ccc(Br)cc1	20µM*	4%
COc1ccc(C)cc1S(=O)(=O)NCC(c1ccc(N(C)C)cc1)N1CCc2ccccc21 (stereo not given)	?	-5%
Cc1ccc(-c2c[n+](CC(=O)N3c4ccccc4Sc4ccccc43)c3n2CCC3)cc1	16%	-4%
SMILES	Cruzain inh noDet	Cruzain Triton
CCCC1=Nc2cc(C(=O)NCCc3ccc(OCC)cc3)ccc2Sc2ccccc21	?	-2%
O=C(Nc1cccc(NC(=O)c2ccc(-c3ccc(Br)cc3)o2)c1)c1ccccc1	5µM*	-12%
COc1ccc(C(=O)/C=C/c2ccccc2)cc1	3%	-6%
CCC(C(=O)Nc1ccc(OC)c(Cl)c1)c1ccccc1 (stereo not given)	?	-7%
COC(=O)CC[C@@H](C)C1CC[C@H]2[C@H]3CC[C@H]4C[C@@H]5CCC4(C)[C@@]3(O5)[C@@H](Br)[C@@H](Br)[C@@]12C (stereo not given in full)	-14%	-3%
O=C(CS(=O)(=O)Cc1ccccc1)Nc1ncccn1	11%	-1%
CC(CCC(=O)O)C1CCC2C3CC(O)[C@@H]4CC(O)CC[C@]4(C)C3CC[C@@]12C (stereo not given in full)	?	6%
Cc1cc(C)cc(NCc2cc(=O)oc3cc(-c4ccccc4)c(O)cc23)c1	?	1%
CCNc1cc(N2CCN(S(=O)(=O)c3ccc4c(c3)CCCC4)CC2)ccc1[N+](=O)[O-]	5µM*	-2%
Cc1c(/C=N/NC(=O)c2ccc(O)cc2)c2ccccn2c1C(=O)c1ccc(F)cc1	?	-3%
CC1=C(C(=O)OCc2ccccc2)C(c2ccc(N(C)C)cc2)NC(=O)N1 (stereo not given)	-12%	-8%
CC(C)C(C(=O)OCC(=O)c1cccc([N+](=O)[O-])c1)N1C(=O)[C@@H]2[C@H]3CC[C@H](C3)[C@@H]2C1=O (stereo not given in full)	?	16µM*
COc1ccc(NC(=O)CNC(=O)Cn2c(C)cc3ccccc3c2=O)c(OC)c1	-4%	0%
Cc1ccc(-c2cn(-c3cccc(Cl)c3)c(S(=O)(=O)CC(=O)Nc3ccccc3F)n2)cc1	16µM*	-15%
CCc1cccc(C)c1NC(=O)CCCSc1nc2ccccc2s1	-5%	-6%
CCOC(=O)c1cc([N+](=O)[O-])sc1NC(=O)c1ccc(S(=O)(=O)N2CC3(C)CC2CC(C)(C)C3)cc1 (stereo not given)	4µM*	-3%
